The record followed here is PubChem BioAssay (NCI).

The structures appear in SMILES notation. This is part of a sample that, as a whole, favours compounds with a hit. Of some 83,000 tested, about 20% had one in any assay.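 Method: cells in 96-well plates; compound added at one concentration; 48 h incubation; percent growth measured; values under 10 scored active.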 Unmarked numbers belong to inactive results. Active and inactive are the calls of the source.

Holding throughout (assay): NCI-60 one-dose screen, 48 h (100 = growth as untreated, 0 = no growth, -100 = all killed)
The subject of assay [1] is NCI-H23 lung. Conditions: 10 µM unless noted.
Assay [2] has as its system NCI-H226 lung. The note with it: 10 µM unless noted.
Assay [3] has as its system NCI-H322M lung. Conditions: 10 µM unless noted.
Assay [4] has as its system HOP-62 NSCLC. Conditions: 10 µM unless noted.
Assay [5] has as its system NCI-H460 lung. Conditions: 10 µM unless noted.
For assay [6], the system named is HOP-92 NSCLC. The note with it: 10 µM.
Assay [7] deals with NCI-H522 lung. Conditions: 10 µM unless noted.
The subject of assay [8] is A549/ATCC NSCLC. The note with it: 10 µM unless noted.
The test system of assay [9] is 786-0 renal. Conditions: 10 µM unless noted.
In assay [10] the test system is COLO 205 colon. The note with it: 10 µM unless noted.

For the compound `CCn1c(SCC(=O)Nc2cccc(C(=O)/C=C/c3cc(OC)c(OC)c(OC)c3)c2)nc2ccccc2c1=O`, the growth was -17.1% (active) in [1]; 11.5% in assay [2]; 54.4% in assay [3]; 53.8% in assay [4]; 2.34% (active) in assay [5]; 34.6% in assay [6]. Further, the growth in assay [7] was 38%; in assay [8], 41.1%; in assay [9] it was 30.2%; in assay [10], 102%.
On to `C=CCn1c(SCC(=O)Nc2ccc(C(=O)/C=C/c3cccc([N+](=O)[O-])c3)cc2)nnc1-c1c[nH]c2ccccc12`, for which the growth in assay [1] was 94.1%; in assay [2] it was 74.2%; in assay [3], 91.2%; in assay [4] it was 106%; in [5] it was 102%; in assay [6], 101%. The growth was 78.9% in [7], 93.9% in assay [8], 106% in assay [9] and 110% in [10].
`O=C(NCCn1ccnc1)c1ccc(-c2nc3ccc4[nH]ncc4c3c3c2CCCC3)cc1`: the growth in assay [1] is 71%; in assay [2] it was 69.7%; in assay [3], 83.8%; in assay [4], 55.4%; in assay [5] it was 59.9%; in assay [6], 46.9%. In addition, the growth in assay [7] is 3.21% (active); in [8], 97.3%; in assay [9], 75.6%; in assay [10], 56.1%.
In the case of `COC(=O)C1(C)CCC[C@]2(C)[C@H]3C[C@H]4C(C(C)C)=C[C@]3(CC[C@@H]12)[C@H]1[C@@H]4[C@@H](OC(=O)c2ccco2)CC[C@@H]1OC(=O)c1ccco1` (stereo not given in full), the growth in assay [1] is 104%; in assay [2], 103%; in assay [3], 106%; in assay [4], 96.9%; in assay [5], 117%; in assay [6], 102%. The growth in [7] was 99.6%; in assay [8] it was 102%; in assay [9] it was 94.3%; in assay [10], 115%.
Consider `O=C1CCCc2nc(Nc3ccc(S(=O)(=O)Nc4ccc([N+](=O)[O-])cc4)cc3)ncc21`, for which the growth was 102% in [1]; 109% in [2]; 106% in assay [3]; 111% in assay [4]; 103% in assay [5]; 121% in [6]. Besides, the growth in assay [7] was 87.7%; in assay [8], 104%; in assay [9], 99.9%; in [10], 121%.
As to `O=S(=O)(NCCCNc1nccc(-c2[nH]c(-c3ccccc3)nc2-c2ccc(Cl)c(O)c2)n1)c1ccc(Br)cc1`, the growth in assay [1] was 46.1%; in assay [2], 38.3%; in assay [3], 58.4%; in assay [4], 46.7%; in assay [5], 22.3%; in [6], 46%. Also, the growth in assay [7] is 26.6%; in assay [8], 30.2%; in assay [9] it was 53.4%; in assay [10], 81.3%.
Regarding `COc1ccccc1N1CCN(C2=CC(=O)C(C)=C(C)C2=O)CC1`, the growth was 99.5% in assay [1]; 96.9% in assay [2]; 112% in [3]; 103% in assay [4]; 102% in assay [5]; 117% in assay [6]. Further, the growth is 88.1% in assay [7], 102% in assay [8], 108% in [9] and 112% in assay [10].
`COc1ccc2c(c1)Oc1nc(N)c(C#N)c(N)c1C2Sc1ccc(C)cc1` (stereo not given): the growth in assay [1] was -19.3% (active); in [2] it was -1.63% (active); in assay [3] it was 51.9%; in assay [4] it was 100%; in [5], -37.6% (active); in assay [6], -35.9% (active). For the same compound, the growth in [7] was -51.5% (active); in assay [8], 75.6%; in [9] it was -80.7% (active); in assay [10], -16.7% (active).
As to `CC1(C)CC[C@]2(CN)CC[C@]3(C)C(=CC[C@@H]4[C@@]5(C)CCCNC(C)(C)[C@@H]5CC[C@]43C)[C@H]2C1`, the growth in [1] was 104%; in [2] it was 105%; in assay [3], 99%; in assay [4], 93.9%; in assay [5] it was 99.5%; in [6], 81.2%. Also, the growth in assay [7] is 105%; in [8] it was 92.2%; in [9], 92.8%; in [10], 109%.
For the compound `C=C(C=O)[C@@H]1CC[C@]2(C)[C@H](C(=O)C=C3[C@H]4C[C@](C)(C(=O)OC)CC[C@]4(C)CC[C@]32C)[C@@]1(C)CCC#N`, the growth in assay [1] was 4.93% (active); in [2], -53.6% (active); in [3], 109%; in assay [4], 41.2%; in assay [5] it was 32.4%; in assay [6] it was -35.2% (active). Besides, the growth in assay [7] was 52.5%; in [8], 104%; in assay [9], 13.6%; in assay [10], 86.4%.
For `CCC1=Cc2cc(OC)ccc2OC12C=Cc1cc(OC)ccc1O2` (stereo not given), the growth in [1] was 17%; in assay [2], 65.4%; in assay [3], 50.2%; in [4] it was 64.3%; in assay [5], 4.15% (active); in assay [6], 57.3%. In addition, the growth was -23.9% (active) in assay [7], 26.5% in [8], 37.3% in assay [9] and -6.28% (active) in assay [10].
`N/C(=N\C(N)=N\c1nc2ccccc2s1)c1ccc(C(F)(F)F)cc1`: the growth is 39% in assay [1]; 69.6% in assay [2]; 100% in assay [3]; 91% in [4]; 22.6% in assay [5]; 82.1% in assay [6]. The growth is 88.1% in assay [7], 6.31% (active) in [8], 93% in [9] and 119% in assay [10].
Consider `Cc1ccc(-n2cc(/C=C/C(=O)c3ccc(O)cc3)c(-c3ccc(S(C)(=O)=O)cc3)n2)cc1`, for which the growth was 68.9% in [1]; 99.6% in [2]; 99.1% in [3]; 76% in [4]; 80.8% in assay [5]; 110% in assay [6]. Moreover, the growth in [7] is 58.9%; in [8] it was 102%; in assay [9], 94.4%; in assay [10], 111%.
